# Molecular target: Left-right determination factor 2 (Homo sapiens) (UniProt O00292)
# Assay: small molecules binding LEFTY2 protein – biochemical, small-molecule microarray, 635 nm fluorescence scan, primary screen (AID 1110)
# Conditions: higher = more signal
# Chain of Left-right determination factor 2 (Homo sapiens) (O00292 whole entry, looked up): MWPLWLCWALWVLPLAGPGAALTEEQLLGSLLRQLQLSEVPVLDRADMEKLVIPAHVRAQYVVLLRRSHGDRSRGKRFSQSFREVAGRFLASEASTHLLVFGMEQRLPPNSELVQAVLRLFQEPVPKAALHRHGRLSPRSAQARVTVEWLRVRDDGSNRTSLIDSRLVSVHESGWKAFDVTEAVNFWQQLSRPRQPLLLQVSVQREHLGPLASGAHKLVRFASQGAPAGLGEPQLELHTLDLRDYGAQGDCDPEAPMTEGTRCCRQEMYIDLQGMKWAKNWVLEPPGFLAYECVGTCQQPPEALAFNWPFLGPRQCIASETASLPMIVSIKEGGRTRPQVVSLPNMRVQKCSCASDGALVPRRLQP
row,SMILES,composite z-score
1,CC(C)(C)OC(=O)CC[C@]1(C(=O)NCCN2CCOCC2)N=C(c2ccc(OCCCO)cc2)O[C@H]1c1ccccc1,-0.103
2,C=CC[C@@]12N=C(c3ccc(OCCCO)cc3)O[C@@H]1c1ccccc1N(CCS(=O)(=O)c1ccccc1)C2=O,0.526
3,CCOC(=O)C[C@H]1[C@H](OC(=O)c2ccccc2-c2ccccc2)[C@@H](NC(=O)CC(C)C)c2cc(OCCCO)ccc2N1C(=O)c1ccc2ccccc2n1,0.186
4,COc1ccc(C(O)C2C=CC3C(=O)N(c4ccccc4)C(=O)C3N2Nc2ccccc2)cc1OCc1ccccc1 (stereo not given),0.0977
5,NCCCCCNC(=O)[C@@H]1C[C@@H]2C(=O)N[C@@H](CCCCN)C(=O)N2[C@@H]1c1cccc(OCCO)c1,0.599
6,CCCCC(CC)C(O)C1C=CC2C(=O)N(c3ccccc3)C(=O)C2N1Nc1ccc([N+](=O)[O-])cc1 (stereo not given),0.362
7,CC(C)(C)OC(=O)CC[C@]1(C(=O)O)N=C(c2ccc(OCCCO)cc2)O[C@H]1c1ccccc1CN=[N+]=[N-],-0.688
8,C=C(/C(=C/C[C@@H](OC(=O)c1ccncc1)c1ccccc1OCCO)c1cc(C(=O)OC)ccc1OC)C(C)C,0.788
9,O=C1O[C@@H](c2ccccc2)[C@@H](c2ccccc2)N2[C@@H](c3ccccc3OCCO)[C@]3(C(=O)Nc4ccccc43)[C@@H](C(=O)NC[C@H](O)c3ccccc3)[C@H]12,-0.555
10,COCCOC(=O)N1C(=O)[C@@]2(c3cc(C#CC4(O)CCCCCC4)ccc31)[C@H](c1ccccc1OCCO)N1[C@H](c3ccccc3)[C@H](c3ccccc3)OC(=O)[C@H]1[C@@H]2C(N)=O,0.844
11,O=c1cccc(-c2cccc(Cl)c2)o1,0.128
12,COCCOC(=O)N1C(=O)[C@@]2(c3cc(C#CC4=CCCCC4)ccc31)[C@H](C(=O)N1CCN(c3ncccn3)CC1)[C@H]1C(=O)O[C@H](c3ccccc3)[C@H](c3ccccc3)N1[C@@H]2c1ccc(O)cc1,0.557
13,COCC(=C=CC[C@H](O)c1ccc(OCCO)cc1)C[C@H](O)COCc1ccccc1,0.32
14,C=C[C@@H](COC(C)=O)NS(=O)(=O)c1ccc(Br)cc1,0.219
15,O=C1C2C=CC(C(O)c3cc(C(F)(F)F)cc(C(F)(F)F)c3)N(Nc3ccc([N+](=O)[O-])cc3)C2C(=O)N1c1ccccc1 (stereo not given),0.511
16,CC(=O)NCCCC[C@@H]1NC(=O)[C@@H]2C[C@H](C(=O)O)[C@H](c3ccc(O)cc3)N2C1=O,-2.7
17,COCCOC(=O)N1C(=O)[C@@]2(c3cc(C#CC4=CCCCC4)ccc31)[C@H](c1ccc(O)cc1)N1[C@H](c3ccccc3)[C@H](c3ccccc3)OC(=O)[C@H]1[C@@H]2C(=O)Nc1nc2ccccc2s1,0.494
18,CC(C)CNC(=O)[C@@H]1c2ccccc2C(=O)N(Cc2cc(F)cc(C(F)(F)F)c2)[C@H]1c1ccc(CO)cc1,-0.0784

row,SMILES,composite z-score
1,C=C(C(=O)CC[C@H](OC(C)=O)c1cccc(OCCO)c1)C(C)C,-0.728
2,O=C1O[C@@H](c2ccccc2)[C@@H](c2ccccc2)N2[C@@H](c3ccc(O)cc3)[C@]3(C(=O)Nc4ccc(C#CCCO)cc43)[C@@H](C(=O)NC[C@H](O)c3ccccc3)[C@H]12,-1.87
3,CCCN1C(=O)[C@]2(Cc3ccccc3)N=C(c3ccc(OCCCO)cc3)O[C@@H]2c2ccccc21,0.118
4,C[C@H]1C2=C3C(CC[C@H]4C(OCc5ccc(F)cc5C(F)(F)F)OC[C@](C)([C@@H]34)N(C(=O)OC(C)(C)C)C2)C2COC(=O)OCC21 (stereo not given in full),-0.431
5,O=C1c2ccccc2[C@](Cc2ccccc2I)(C(=O)NCCN2CCOCC2)[C@H](c2ccc(CO)cc2)N1Cc1ccccc1,0.522
6,COC(=O)[C@@]1(Cc2ccc(OC)cc2)[C@H]2c3cc(C(=O)N(C)C)n(Cc4nc5ccccc5[nH]4)c3C[C@H]2CN1C(=O)c1ccccc1,-0.314
7,C[C@]1(C(=O)NC2CC2)c2ccccc2C(=O)N(Cc2ccc(OC(F)(F)F)cc2)[C@H]1c1ccc(CO)cc1,-1.07
8,CN(C)CCCNC(=O)[C@@H]1c2ccccc2C(=O)N(CC23CC4CC(CC(C4)C2)C3)[C@H]1c1ccc(CO)cc1,0.832
9,CC1CC/C=C\[C@H]2OC34C=CCN(C(C)C)C(=O)[C@H]3N(CCCCCO)C(=O)[C@@H]4C2C(=O)O1 (stereo not given in full),-2.15
10,C=CCOC(=O)[C@H]1[C@@H]2C(=O)O[C@@H](c3ccccc3)[C@@H](c3ccccc3)N2[C@@H](c2ccc(OCCOC(=O)[C@H]3C[C@H]4C(=O)N[C@@H](Cc5ccccc5)C(=O)N4[C@H]3c3cccc(OCCO)c3)cc2)[C@]12C(=O)Nc1ccc(I)cc12,0.692
11,CC(C)CN1C(=O)[C@@]2(c3ccc([N+](=O)[O-])cc3)CC(=O)N(CC34CC5CC(CC(C5)C3)C4)[C@@H]2c2ccc(CO)cc21,-1.36
12,C=C(CCCC)/C(=C/C[C@@H](OC(C)=O)c1ccc(CO)o1)c1cc(C(=O)OC)ccc1OC,0.26
13,COC(=O)C1(Cc2ccccc2)C=C2C(=C(C(C)C)C(=O)C2C)CN1 (stereo not given),-1.41
14,COc1ccc([Si](C)(C)[C@@H]2[C@@H](CCO)O[C@]3(C(=O)N(Cc4cccc(N5C(=O)c6cccc7cccc5c67)c4)c4ccccc43)[C@H]2C)cc1,-0.385
15,C=CCC(OC(C)=O)[C@@H]1[C@@H](N(Cc2cc3ccccc3o2)C(=O)Cc2ccc(F)cc2)c2cc(OCCCO)ccc2N1C(=O)c1ccc2ccccc2n1 (stereo not given in full),-0.139
16,C=CCOC(=O)[C@@H]1[C@H]2C(=O)O[C@H](c3ccccc3)[C@H](c3ccccc3)N2[C@H](c2ccc(OCCOC(=O)[C@H]3C[C@H]4C(=O)N[C@@H](CCCC[N+](C)(C)C)C(=O)N4[C@H]3c3ccc(O)cc3)cc2)[C@@]12C(=O)Nc1ccc(I)cc12,1.05
17,[N-]=[N+]=Nc1ccccc1[C@@H]1OC(c2ccc(OCCCO)cc2)=N[C@]1(CCS(=O)(=O)c1ccccc1)C(=O)NCCN1CCOCC1,0.382

# From PubChem BioAssay
